# Measured values: the supplement of paper PMC6555819
# Legend:
# Experiment in all cases: PBM binding z-score (relative to random genomic background probes); higher = stronger binding; sequences stand for … in GC…GCGATTGACAGCGTAGAATGAAGG
# [1] = system: LXRa:RXRa (NR concentration 270 nM, RXRa partner concentration 90 nM)
# How it was run: (§1)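 Binding z-scores take random background probes as their reference. They come from custom Agilent 4×180K protein-binding microarrays incubated 1 h with ligand-free nuclear receptor dimers, with antibodies against each partner (one per run) detecting binding. Scanned fluorescence was regression-normalized.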
# [2] = system: LXRa homodimer (NR concentration 270 nM)
# How it was run: as §1
# [3] = system: LXRb homodimer (NR concentration 270 nM)
# How it was run: as §1
# [4] = system: PPARg:RXRa (NR concentration 180 nM, RXRa partner concentration 90 nM)
# How it was run: as §1
# [5] = system: PPARg:RXRa 270nM:90nM, anti-RXR (NR concentration 270 nM, RXRa partner concentration 90 nM)
# How it was run: as §1
# [6] = system: PPARg:RXRa 30nM:10nM, anti-RXR (NR concentration 30 nM, RXRa partner concentration 10 nM)
# How it was run: as §1
# [7] = system: PPARg:RXRa 90nM:30nM, anti-RXR (NR concentration 90 nM, RXRa partner concentration 30 nM)
# How it was run: as §1
# [8] = system: PPARg:RXRa DBDmut IVT, anti-RXR (DBD mutation: RXRa K156A/R161A, NR concentration 270 nM, RXRa partner concentration 90 nM)
# How it was run: as §1
Sequence,PBM binding z-score [1],PBM binding z-score [2],PBM binding z-score [3],PBM binding z-score [4],PBM binding z-score [5],PBM binding z-score [6],PBM binding z-score [7],PBM binding z-score [8]
CGTCCAAGGTCGAAGGTCAGTGAAGAGATGACGG,3.14,0.000668,-0.645,5.43,5.79,3.26,5.18,0.518
CGTCCAAGGTTAAGGTCAGTGAAAGAGACTCGAA,3.28,0.367,-0.224,2.06,2.6,0.541,1.49,1.47
AATACAGGGTAACTAGGCCAGAGTAGGTACGAAT,0.106,-0.23,-0.0777,2.82,2.44,0.877,1.88,3.4
ATATGTAGGTTAGGGTCAGTCAGAAAGTAGGGAA,2.82,0.758,1.69,6.72,5.54,3.24,4.97,6.27
GATACAGGGTCGGCTAGAGGCCAGAGTATGGAAA,0.191,-0.632,-1.28,0.561,0.616,-0.167,0.215,-0.804
CGAACTAGGTCAAAGGACATTGAAAGGCGACGTA,2.7,0.172,-0.137,10.8,8.84,9.04,10.6,8.06
CCTGCTAGGTCATGGTCAGCGAATCTACAGTATG,2.19,-0.0156,-0.255,2.7,2.69,0.687,1.77,4.64
CGAACTAGGTCACCCAGGACAGTGAATACATTGA,2.03,0.478,-0.274,8.33,6.66,4.23,6.12,8.48
AGAACGAGGTCACGCTGAGTTGATAGCAGAGTAG,6.2,0.912,0.705,9.52,8.1,6.32,7.52,6.78
CGTCCGAGGTCAAGGTCAGTGAAAGAGACTCGAA,6.22,1.31,1.54,7.82,7.45,3.9,6.47,4.18
AGAATGAGGTCAAGATCAGGGAAACAGAATACAT,5.9,0.974,1.7,7.59,6.96,4.75,6.74,5.82
TATAAAGGGTCAAAGGCCAGAGTACGAATGTCGA,6.68,2.98,3.14,8.34,7.5,6.09,7.52,2.57
CGTCAAAGTCCAAGGTAACGTAACAGAAAGCAGC,-0.0963,0.0661,-0.271,0.688,0.296,0.129,0.303,0.295
TGTCAACGTTCAAAGGTAACGTAAGTATCCACAC,0.794,-0.182,0.0417,2.58,2.69,1.18,2.07,-0.155
TTACCAAGGTCAAGGTCGTTGATCCCTCTGTAGA,5.51,3.05,1.11,6.32,6.38,3.44,5.46,3.67
CCTACTGGGCCTAAGGTCATTGATTCCAATGCTC,2.93,2.32,0.209,7.98,8.17,7.15,8.08,1.25
TAGCCTAGGTCACATCGGGCCAGTATACGCTATA,3.44,0.038,0.0362,2.64,2.61,0.683,1.59,2.1
GCTGCTAGGTCAACTGATGGTCAACTAAAGCTCG,3.47,0.653,0.415,3.01,3.06,0.746,2.31,4.87
CAAACTAGGTCAAGGTCTAAGTCGGTTTGTGCCA,2.44,0.318,0.246,8.27,7.05,5.25,6.46,8.12
CCTCGGAGGACAGAAGGTCAAAGCTGTCCGCTTT,4.02,1.82,-0.421,0.66,2.18,-0.0409,1.41,0.187
CGTCCAAGGTCATAGAGGTCAGTGAATGCCGAGT,6.21,5.25,1.36,5.9,6.21,2.57,4.71,4.3
CGTCAAAGATCAAGGTAACGTAACAGAAAGCAGC,-0.053,-0.313,-0.677,0.887,1.09,0.0515,0.332,0.519
CGTCCAAGGTCACAGAGGTCAGTGAATGCCGAGT,6.12,5.07,1.08,7.01,6.54,3.38,5.63,4.6
AATACAGGGTCACGAGGCCAGAGTAGGTACGAAT,6,1.22,0.897,8.68,7.43,4.39,6.65,3.9
CGTCAAAGGTCAGCAGGTCAGTGAAAGCGACGTG,6.48,2.22,1.28,8.46,7.84,4.46,7.02,4.94
ATCGAAAGGTCGAAGGTGCGTATACCCACCCGAA,3.22,0.0571,0.0928,3.21,3.25,1.01,2.44,-0.0152
CCTGCGAGGTCATGGTCAGCTAATCTACAGTATG,5.55,1.41,0.772,5.93,5.94,2.34,4.57,3.79
CCTTACGGGTCCCTCCAGGTTATAGCATCGGAGT,-0.148,-0.112,-0.475,-0.172,-0.6,-0.679,-0.697,-1.14
